From PubChem BioAssay (NCI)
The panel holds about 79,000 compounds, 15% with a hit somewhere; the sample as a whole holds those more often. No stated cut-off is given here; in the data, active means growth inhibition above about 70%; inactive means the rest.

Columns and labels:
[1] = NCI Yeast Anticancer Drug Screen. Data for the rad50 strain (AID 155);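 further: 0% = growth of vehicle-only cultures of the same strain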; details: S. cerevisiae rad50 strain growth inhibition; at 50.0 µM; hits give high values
Method in brief: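 Yeast carrying a defined DNA repair defect were exposed to test compounds, and growth was compared with vehicle-treated controls to give percent inhibition.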

[2] = NCI Yeast Anticancer Drug Screen. Data for the mec2-1 strain (AID 157); details: S. cerevisiae mec2-1 strain, at 50.0 µM, hits give high values
Method in brief: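 Test agents were screened against the mec2-1 yeast strain, with defined DNA repair or cell cycle alteration. Growth was scored as inhibition against vehicle-only controls.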

[3] = NCI Yeast Anticancer Drug Screen. Data for the mlh1 rad18 strain (AID 175); details: S. cerevisiae mlh1 rad18 strain growth inhibition; at 50.0 µM; hits give high values
Method in brief: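 In this whole-cell yeast screen, a strain with altered DNA damage repair is challenged with compound, and its growth is measured against matched vehicle-treated controls.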

Measured: growth inhibition

CCOC(=O)C(C#N)N=Nc1ccccc1 (configuration not stated)
inactive: [1] 10.2% | [2] -7% | [3] 10.2%

CCOC(=O)NC(C)(C)CN(C(=O)OCC)c1ccccc1
inactive: [1] -31.4% | [2] -39.6% | [3] -10.7%

S=C=NC1CCCCCCCCCCC1
inactive: [1] 18.9% | [2] -3.9% | [3] 36.6%

O=c1oc(-c2cccc([N+](=O)[O-])c2)nc2ccccc12
inactive: [1] 4.4% | [2] -10.2% | [3] 4.8%
